This passage reports growth results from PubChem BioAssay (NCI).

Where “and” joins values, the source holds several entries; their conditions need not be identical. Identical values can stand only once. About 83,000 compounds went through this panel and 20% of them were active in at least one assay; those are over-represented in the sample as a whole.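 Treatment: one concentration, 48 hours, 96-well format. Scoring: percent growth, with anything below 10 considered active.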 Calls of active or inactive are those of the source.

The subject of this assay is MDA-MB-468 breast. The assay is described as follows: NCI-60 one-dose screen, 48 h (100 = growth as untreated, 0 = no growth, -100 = all killed). As to conditions: 10 µM unless noted.
`O=C(NC1CCN(Cc2ccccc2)CC1)c1cc(-c2ccncc2)nc2ccc(Cl)cc12`: the growth was 12.8% (inactive). Take `CCOC(=O)C/C(C)=N\O`: the growth is 98.2% (inactive).

As for `C[C@@H](Oc1cc(-c2cnn(C3CCNCC3)c2)cnc1N)c1c(Cl)ccc(F)c1Cl`, the growth was -79.8% (active). Turning to `CCN(CC)CCOc1cccc2c1C(=O)c1ccccc1C2=O`, the growth is 91.4% (inactive). `Nc1nc(=S)c2ncn(C3OC(CO)C(O)C3O)c2[nH]1` (centres undefined): the growth is 114% (inactive) and -12.1% (active). With `COc1ccc(Nc2cc(C)nc(N3CCN(c4ccnc5cc(Cl)ccc45)CC3)n2)cc1`, the growth was 21.7% (inactive). For `COc1ccc(Cn2cc(C(=O)N=Nc3c(O)[nH]c4c(C)cccc34)nn2)cc1`, the growth is 89.2% (inactive).

Turning to `NNC(=O)Oc1c(Cl)cc(Cl)cc1[N+](=O)[O-]`, the growth is 112% (inactive). Turning to `COc1ccc(C(O)c2cc3c(N)c(C(=O)Nc4cccc5ccccc45)sc3nc2C)cc1` (centres undefined), the growth was 23.7% (inactive). Regarding `O=c1[nH]c2ccccc2cc1CSc1ccccc1Nc1nccc(-c2ccc(C(F)(F)F)cc2)n1`, the growth is 47.6% (inactive). Take `Clc1ccc(C2=NN=C3C(Cc4ccccc4)=Nc4ccccc4N3C2)cc1`: the growth was 84.7% (inactive). Under `Cc1ccc(-c2nc3nc(-c4ccccc4)nc(N4CCCNCC4)c3o2)cc1` stands -67.5% (active). As for `O=C1C(c2ccccc2)C2C=CC(C2)N1O` (centres undefined), the growth is 98.9% (inactive). As for `Oc1cccc(Nc2nc(-c3ccccn3)cs2)c1`, the figure is 110% (inactive); as for `Nc1nc(-c2cccc([N+](=O)[O-])c2)c(N=Nc2ccccc2Cl)s1`, 55.2% (inactive); as for `O=C(Cn1c(=O)sc2ccccc21)NNS(=O)(=O)c1ccccc1[N+](=O)[O-]`, 107% (inactive).

On to `Cc1ccc(S(=O)(=O)NC(=O)n2cc(-c3ccncc3)c(-c3ccc(Cl)c(O)c3)n2)cc1`, for which the growth was 101% (inactive). As to `CC1=C(C/C=C(\C)CCC[C@H](C)CCC[C@H](C)CCCC(C)C)C(=O)c2ccccc2C1=O`, the growth is 116% (inactive). Turning to `COc1cc(C2C3=C(COC3=O)Nc3c2ccc2c3CCCC2)cc2c1OCO2` (centres undefined), the growth is -6.39% (active).

`NC(N)=Nc1ccc(Oc2cccc(Nc3ccc(Cl)c(C(F)(F)F)c3)c2)cn1`: the growth was -84.4% (active). For `CCc1ccc(C2=NN(c3ccc(S(C)(=O)=O)cc3)C(=O)CC2)cc1`, the growth was 50.7% (inactive). As for `O=C1/C(=C/c2ccc(O)cc2)COc2ccc(O)c(O)c21`, the figure is -2.18% (active); as for `Cc1ccc(CSc2nc(-c3ccc(Cl)cc3)c(C#N)c(N3CCOCC3)n2)cc1`, 84% (inactive). With `CC1c2ccccc2-c2ccccc2N1C` (centres undefined), the growth was 103% (inactive).

In the case of `CN1CCN(Cc2ccc(NC(=O)c3cncc(C#Cc4cnccc4C(F)(F)F)c3)cc2C(F)(F)F)CC1`, the growth is 84.4% (inactive).

On to `COc1ccc(C(=O)c2cc(OC)c3c(c2)OCO3)cc1O`, for which the growth was 0.266% (active). Take `Oc1ccc(O)cc1`: the growth was 96.7% (inactive). Consider `CCCCCCCCNc1ncnc2c1ncn2Cc1nnc2c3ccccc3c(Cl)nn12`, for which the growth was 40.6% (inactive). Consider `Cc1nn(-c2ccccc2)c2c1N=c1s/c(=C\c3cn(-c4ccccc4)nc3-c3ccc(Cl)cc3)c(=O)n1C(C)N2` (centres undefined), for which the growth was 86.6% (inactive).

Consider `COC(=O)C(C(=O)OC)C(Br)C(Br)C(Br)c1ccccc1` (centres undefined), for which the growth is 36.7% (inactive). As for `CCCCc1ccc(Nc2ccc(Nc3ccc(CCCC)cc3S(=O)(=O)O)c3c2C(=O)c2ccccc2C3=O)c(S(=O)(=O)O)c1`, the growth was 112% (inactive). Turning to `CC(C)C(/C=C/c1[nH]ncc1-c1cc(Cl)ccc1O)N1CCOCC1` (centres undefined), the growth was 84.9% (inactive). As to `CC1CCC(=O)N1c1ccc(N)cc1` (centres undefined), the growth was 115% (inactive). Consider `Cc1ccc(Sc2nnc(/N=C3\C(=O)Nc4ccccc43)s2)cc1`, for which the growth is 102% (inactive). Under `O=C(O)c1cccc2c1-c1ccccc1C2=O` stands 116% (inactive); under `O=C(OCC1OC(n2cc(C(F)(F)F)c(=O)[nH]c2=O)CC1OC(=O)c1ccc([N+](=O)[O-])cc1)c1ccc([N+](=O)[O-])cc1` (centres undefined), 85.3% (inactive); under `N#C/C(C(=O)c1ccccc1)=C1/C(=O)Nc2ccc(Br)cc21`, 102% (inactive). Regarding `O=[N+]([O-])c1ccc2[nH]c(=S)n(/C=C(/c3ccc(Cl)cc3Cl)S(=O)(=O)Cc3ccc(Cl)cc3Cl)c2c1`, the growth was 111% (inactive).

For `O=C(Nc1nc(-c2ccccc2Cl)cs1)c1cc(-c2ccc(Br)cc2)nc2ccccc12`, the growth was 5% (active).
